# From PubChem
# In the library only some 2% were active in any assay of this set; here they are far more common.
# Abeta yeast res: compounds reversing amyloid beta toxicity in yeast. 0.063% of 410,000 active. AID 1347071. Potency, µM (series often up to 46.1 µM), hits mostly activators. yeast expressing A-beta42, growth rescue, OD600, 48 h; response scale: 0% DMSO, 100% iron-clioquinol control; note: nearly all actives have a fitted effect of over 55% in size
#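 Yeast A-beta toxicity model in growth medium with pinned compounds, 48 h at 30 C; growth read as absorbance at 600 nm. Normalized to FeCl3/clioquinol equimolar mix (positive) and DMSO (negative).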
# MBNL1 CUG block: inhibitors of human MBNL1 binding to CUG repeat RNA; Q9NR56; TR-FRET MBNL1-His/biotin-(CUG)12 binding, 665/545 ratio; Potency, µM (highest dose often 57.5 µM), for the others: at the top dose activity change, negative = inhibition, usual class: inhibitors; 0.036% of 280,000 active; active = well fitted inhibition curve with a large enough effect in the signal ratio, with a control signal flat, not every such curve was filed as active; inconclusive = small, poorly fitted or top-dose-only effect, or effect the other way, or a change in a side signal; inactive = no such curve, though single readings can be large or run the other way; the % refers to the signal ratio; note: % is set by controls: 0 for no effect and ±100 for the full control effect
# Target sequence (Q9NR56 whole entry, looked up): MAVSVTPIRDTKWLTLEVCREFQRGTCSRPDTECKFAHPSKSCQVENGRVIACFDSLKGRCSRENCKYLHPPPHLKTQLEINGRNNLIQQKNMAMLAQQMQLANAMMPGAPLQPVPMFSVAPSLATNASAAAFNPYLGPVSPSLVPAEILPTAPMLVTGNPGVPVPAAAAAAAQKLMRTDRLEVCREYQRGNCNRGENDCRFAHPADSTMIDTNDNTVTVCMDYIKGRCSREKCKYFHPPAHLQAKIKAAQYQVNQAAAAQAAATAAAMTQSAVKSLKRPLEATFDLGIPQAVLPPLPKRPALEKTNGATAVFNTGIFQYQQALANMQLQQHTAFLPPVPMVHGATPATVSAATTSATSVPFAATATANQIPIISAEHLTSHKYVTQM
#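 TR-FRET between His-tagged MBNL1 and biotin-(CUG)12 RNA, detected with Tb anti-His antibody (0.055 ng/ul) and streptavidin-XL665 (5 nM), 60 min at room temperature. Compounds titrated 92 nM to 58 uM; 665/545 nm ratio normalized to buffer and complex controls.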
# aSyn yeast inh: inhibitors of alpha-synuclein toxicity in yeast; 0.14% of 370,000 active; Yeast expressing alpha-synuclein, growth rescue, BacTiter-Glo, 24 h; AID 652106; Potency, µM (top dose mostly 46.1 µM), without a hit: at the highest dose growth rescue (activation), usual class: activators; note: % of control where 0% means no effect; nearly all actives have a fitted effect of over 65% in size
#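 Readout is rescue of growth in alpha-synuclein-expressing yeast, so inhibitors of toxicity appear as activators. Growth after 24 hr at 30 deg C in galactose medium is quantified by luminescence.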
# FUS yeast rescue: suppressors of FUS proteinopathy in yeast | Potency, µM (top dose mostly 76.6 µM), hits mostly activators | 0.24% of 390,000 active | S. cerevisiae FUS-expressing, growth rescue, OD600, 24 h;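 note: plate controls were DMSO vehicle for no effect and reference control for full effect; nearly all actives have a fitted effect of over 55% in size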
#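 Galactose (2%) drives FUS expression in yeast precultured in raffinose; seeding density OD 0.005. Test compounds incubated 24hr at 30C and 99% humidity before absorbance at 600 nm was measured.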
# GRP78 ERSR act: ER stress response induction in glioma; U87-MG GRP78 promoter luciferase reporter, 16 h; Potency, µM, inactives show at the highest dose activation, usual class: activators; 0.02% of 420,000 active; AID 602332; note: series mostly up to about 76 µM; % of control where 0% means no effect; nearly all actives have a fitted effect of over 35% in size
#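 ERSR induction read as luciferase luminescence (Bright-Glo, 10 min at room temperature) in stably transfected human U87-MG glioma cells exposed to compounds for 16 h, using GRP78 as sensor.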
# TDP-43 yeast inh: inhibitors of TDP-43 toxicity in yeast | AID 652104 | TDP-43 expressing yeast growth rescue, BacTiter-Glo, 24 h | Potency, µM (doses to about 46.1 µM), for the others: at the highest dose growth rescue (activation), usual class: activators | 1.8% of 410,000 active; note: % of control where 0% means no effect; nearly all actives have a fitted effect of over 50% in size
#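 Yeast cells expressing TDP-43 under galactose induction are exposed to compounds for 24 hr at 30 deg C. BacTiter-Glo luminescence measures growth, so protective compounds score as activators.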
# Starred values were filed as active, the others as inactive; i = inactive; ? = inconclusive; . = no result shown. Unless noted, calls come from the whole dose curve; as a rule, active = well fitted curve in the direction sought with a large enough effect; inconclusive = small, poorly fitted or top-dose-only effect, or another doubt; inactive = no such curve, though single readings can be large; an effect the other way counts as inactive or inconclusive. Potency is the fitted concentration of half-maximal effect.
SMILES,Abeta yeast res,MBNL1 CUG block,aSyn yeast inh,FUS yeast rescue,GRP78 ERSR act,TDP-43 yeast inh
O=C(NCCc1c[nH]c2ccccc12)OCc1cn(-c2ccc(F)cc2)nn1,.,.,.,i,.,.
CCOC(=O)N1CCN(C(=O)c2cnn(-c3cccc(F)c3)c2-n2cccc2)CC1,i,.,.,i,-3.4%,15.9%
Cc1ccc(Nc2c3c(nc4nncn24)CCC3)cc1C,i,.,.,i,.,?
O=S(=O)(c1cc(Br)ccc1Br)N1CCCCCC1,i,-9.0%,4.2%,i,-0.5%,7.94µM*
Cc1cccn2c(=O)c(C=O)c(Cl)nc12,i,?,21.4%,i,-13.6%,10µM*
CCOC(=O)c1cnc2ccc(C)cc2c1Nc1ccc(OCc2ccccc2Cl)cc1,i,.,.,i,-2.3%,22.4µM*
CCCCn1nnnc1C(c1ccccc1)N1CCN(c2ccc(F)cc2)CC1 (configuration not stated),i,.,14.5%,i,.,28.2µM*
c1cc(SC2CCCCC2)cc(-c2nc3cnccn3c2NC2CCCCC2)c1,i,.,-30.4%,i,-10.3%,22.4µM*
Cc1ccc(O)c(NC(=O)C2CC(c3c(F)cccc3Cl)=NO2)c1 (configuration not stated),i,-0.7%,.,i,5.6%,3.55µM*
NNc1nc2ccc(F)cc2s1,i,.,0.0%,.,0.1%,-9.6%
CN(CCc1ccccc1)C(c1ccnc2ccccc12)c1nnnn1-c1ccc2c(c1)OCCO2 (configuration not stated),i,.,1.0%,?,.,35.5µM*
N/C(=N\OC(=O)N1c2ccccc2Sc2ccccc21)c1ccccc1,i,14.8%,-73.0%,i,-0.6%,3.55µM*
N/C(=N\OC(=O)CC1CCCCC1)c1cccc(Br)c1,i,-9.0%,-34.2%,i,0.6%,3.16µM*
O=C(Cn1cc(SCc2cccc(C(F)(F)F)c2)c2ccccc21)N1CCCCCC1,i,.,.,i,0.0%,3.7%
CC(C)(C)Nc1nc(Nc2ccc([N+](=O)[O-])cc2)nc(NC(C)(C)C)n1,i,-1.9%,-13.2%,i,0.7%,15.2%
C(=C\c1nc(-c2cccnc2)no1)/c1ccccc1,i,13.8%,-6.6%,i,-3.4%,2.24µM*
COC(=O)[C@]12C[C@H](CC(=O)NCCCCc3ccccc3)C(=O)N(Cc3ccc4c(c3)OCO4)C1=C[C@H](C(C)C)O[C@@H]2C1CC1,.,.,.,8.91µM*,.,.
COc1ccccc1-c1ccnc(-n2ncc(C(=O)NCCc3cccnc3)c2C)n1,.,.,.,.,-3.1%,.
CC(=O)/C=C1\OCc2cc(OCc3ccccc3)ccc21,i,.,3.2%,i,.,10µM*
CN(c1ncnc(N)c1[N+](=O)[O-])C1CCS(=O)(=O)C1 (configuration not stated),i,7.5%,-3.6%,i,-1.0%,2.2%
COc1ccc(C(=O)OCn2nnc3ccccc3c2=O)cc1,i,11.2%,?,i,-6.7%,17.8µM*
Cc1ccc(Nc2ncnc(Cl)c2N)cc1,i,.,3.5%,i,2.1%,35.5µM*
Cc1onc(-c2ccc(Cl)cc2)c1-c1ccn(S(=O)(=O)c2ccccc2Cl)n1,.,.,.,i,.,.
S=C(NCCSCc1ccc(Cl)cc1Cl)Nc1ccccc1,i,1.7%,5.7%,i,2.1%,15.8µM*
CC(=O)Nc1ccc(-c2csc(Nc3cc(C)ccn3)n2)cc1,i,-5.5%,-22.7%,i,-4.6%,15.8µM*
SMILES,Abeta yeast res,MBNL1 CUG block,aSyn yeast inh,FUS yeast rescue,GRP78 ERSR act,TDP-43 yeast inh
O=C(NCc1ccco1)c1ccc(C(=O)NCc2ccco2)cc1,i,.,-2.9%,.,-3.2%,13.4%
COc1ccc(-c2nc(CCNS(=O)(=O)c3ccc4c(c3)OCCO4)cs2)cc1,i,?,-16.1%,i,0.0%,12.6µM*
O=C(CN1Cc2ccccc2OC(c2ccsc2)C1)N1CCN(Cc2ccc3c(c2)OCO3)CC1 (configuration not stated),.,.,.,.,-3.3%,.
CC(=O)/C(=C\N(C)C)Sc1ccc(C)cc1,i,0.4%,23.9%,i,-3.2%,29.2%
N#CC1=C(N2CCCCC2)c2cc3c(n2C1=O)CCCC3,i,?,4.3%,i,1.4%,14.1µM*
O=C(Cn1cnc2onc(-c3ccc(F)cc3)c2c1=O)N1CCN(c2ccc(F)cc2)CC1,i,.,?,i,-2.8%,35.5µM*
Cc1ncc2c(c1CNC(=O)c1ccc3c(c1)OCO3)CCN(C(=O)c1cc3ccccc3o1)C2,.,.,.,.,-3.0%,.
CCC1C(=O)NCCN1Cc1ccc2c(c1)CN(Cc1ccc(F)c(OC)c1)CCO2 (configuration not stated),.,.,.,.,-3.1%,.
Cc1ncc2c(c1CNS(=O)(=O)N(C)C)CCN(C(=O)c1[nH]c3ccc(Cl)cc3c1C)C2,.,.,.,.,-4.2%,.
COc1ccc(-c2cc(C(=O)Nc3ccc(C)c(N)c3)c3ccccc3n2)cc1,i,?,-14.2%,14.1µM*,-3.2%,?
O=C(Nc1ccc2ccccc2c1)c1ccc(Br)o1,i,12.0%,-4.2%,i,-2.8%,20µM*
O=C(CC1CCCC1)N1CC[C@H]2[C@H](CCCN2Cc2ccc(F)cc2)C1,.,.,.,i,.,.
O=C(c1cccc(C(F)(F)F)c1)N1CCOc2ccccc21,i,-12.1%,-0.6%,i,-3.6%,14.1µM*
CCOC(=O)CCCCC(=O)c1[nH]c(=O)[nH]c1CSCCO,i,3.55µM*,0.3%,i,-0.3%,2.9%
CN(Cc1ccc2c(c1)CN(C(=O)c1cccc(N(C)C)c1)CCO2)Cc1cc(C2CC2)n[nH]1,.,.,.,.,-3.1%,.
CCOC(=O)Cc1nc(N2CCN(C(=O)C3CCCO3)CC2)c2c(C)c(C(=O)OCC)sc2n1 (configuration not stated),.,.,.,i,.,.
CC(C)Sc1ncc(Cl)c(C(=O)N(Cc2ccc(F)cc2)C2CCS(=O)(=O)C2)n1 (configuration not stated),i,.,.,i,-2.2%,15.0%
COc1ccc(NS(=O)(=O)c2ccc(NS(C)(=O)=O)cc2)cc1,i,-12.6%,-8.2%,i,-3.1%,0.0%
O=[N+]([O-])c1nn(-c2ccc3c(c2)OCCO3)n(O)c1=NC1CCCCCC1,i,?,3.3%,i,2.1%,15.8µM*
Cc1ccccc1-c1cccc(CN2CCc3nnc(C(NS(C)(=O)=O)C(C)C)n3CC2)c1 (configuration not stated),.,.,.,.,-3.8%,.
CCOc1ccc(Oc2c(Cl)cnn(Cc3cccc4ccccc34)c2=O)cc1,.,.,.,i,.,.
